Growth data for 9 compounds are collected here from PubChem BioAssay (NCI).

Some test systems named below: SK-MEL-2 melanoma; EKVX NSCLC; SN12C renal; TK-10 renal; ACHN renal; CAKI-1 renal; A498 renal; CCRF-CEM leukemia; MOLT-4 leukemia; RPMI-8226 leukemia; OVCAR-8 ovarian; OVCAR-5 ovarian; OVCAR-4 ovarian; SK-OV-3 ovarian; OVCAR-3 ovarian; HS 578T breast; NCI/ADR-RES ovarian; UO-31 renal; IGROV1 ovarian; SR leukemia.
Common to all, as to experiment: NCI-60 one-dose screen, 48 h (100 = growth as untreated, 0 = no growth, -100 = all killed)
Holding throughout (settings): 10 µM

Structures are written as SMILES. Compounds without any hit were thinned out: in the full panel of roughly 83,000, 20% have a hit.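 The endpoint reported here, percent growth, reads 100 for growth as untreated, 0 for no net growth and -100 for all cells dead.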 Values without a mark were called inactive. The source made the active and inactive calls. How the source made its calls: active means growth percent below 10; inactive means the rest.

`COC(=O)CC[C@@H](C)[C@H]1CC[C@H]2[C@@H]3CC[C@@H]4C[C@H](O)CC[C@]4(C)[C@H]3C[C@H](O)[C@]12C`: the growth was 87.7% with SK-MEL-2 melanoma; 103% with EKVX NSCLC; 97.8% with SN12C renal; 92.7% in the test with TK-10 renal; 99.1% with ACHN renal; 89.8% in the test on CAKI-1 renal. Further, the growth in the test with A498 renal is 119%; with CCRF-CEM leukemia, 86.3%; in the test with MOLT-4 leukemia, 76.4%; in the test on RPMI-8226 leukemia it was 68.4%; in the test on OVCAR-8 ovarian, 103%; with OVCAR-5 ovarian it was 109%. Moreover, the growth is 110% with OVCAR-4 ovarian; 111% in the test on SK-OV-3 ovarian; 102% with OVCAR-3 ovarian; 114% in the test with HS 578T breast; 106% in the test with NCI/ADR-RES ovarian.
For `CCn1c(SC/C(=N/O)c2ccccc2)nnc1-c1ccccc1`, the growth with SK-MEL-2 melanoma is 108%; in the test on EKVX NSCLC, 90.6%; with SN12C renal it was 88.6%; in the test on UO-31 renal it was 91.5%; in the test with ACHN renal, 105%; with CAKI-1 renal, 89%. Besides, the growth in the test with A498 renal is 69.3%; in the test with CCRF-CEM leukemia it was 88.9%; in the test on MOLT-4 leukemia, 94.8%; in the test with RPMI-8226 leukemia it was 89.7%; in the test with OVCAR-8 ovarian, 111%; in the test with OVCAR-5 ovarian it was 96.8%. For the same compound, the growth in the test with OVCAR-4 ovarian was 85.5%; in the test with SK-OV-3 ovarian, 89.7%; in the test with IGROV1 ovarian, 106%; in the test with OVCAR-3 ovarian it was 121%; in the test on HS 578T breast it was 101%; in the test with NCI/ADR-RES ovarian it was 103%.
For the compound `OCCn1cccn1`, the growth with SK-MEL-2 melanoma was 118%; with EKVX NSCLC, 105%; with SN12C renal it was 104%; in the test on TK-10 renal, 107%; in the test with ACHN renal it was 103%; in the test on CAKI-1 renal, 86.4%. Besides, the growth with A498 renal was 94.2%; in the test with MOLT-4 leukemia, 95.7%; in the test with SR leukemia, 101%; with RPMI-8226 leukemia, 98.2%; in the test on OVCAR-8 ovarian, 116%; with OVCAR-5 ovarian, 107%. Besides, the growth was 117% in the test with OVCAR-4 ovarian; 104% in the test on SK-OV-3 ovarian; 104% in the test on OVCAR-3 ovarian; 111% in the test on HS 578T breast; 97.5% with NCI/ADR-RES ovarian.
As to `CN(C)CCOc1cccc(-c2nc3sccn3c2-c2ccnc(S(C)(=O)=O)n2)c1`, the growth is 117% with SK-MEL-2 melanoma; 99.5% in the test on EKVX NSCLC; 90.5% in the test on SN12C renal; 72.1% in the test on UO-31 renal; 92.2% in the test on ACHN renal; 99.5% in the test with CAKI-1 renal. Moreover, the growth in the test with A498 renal was 59.6%; with MOLT-4 leukemia, 99.9%; with SR leukemia it was 102%; in the test on RPMI-8226 leukemia it was 94.7%; in the test on OVCAR-8 ovarian it was 100%; with OVCAR-5 ovarian, 97.3%. Besides, the growth was 75.8% with OVCAR-4 ovarian; 96.5% in the test with SK-OV-3 ovarian; 94.3% in the test with IGROV1 ovarian; 93.6% in the test with OVCAR-3 ovarian; 86.4% in the test with HS 578T breast; 101% with NCI/ADR-RES ovarian.
For the compound `CCN(CC)CCCC(C)Nc1c2ccc(Cl)cc2nc2ccc(OC)cc12` (configuration not stated), the growth in the test with SK-MEL-2 melanoma was 57.6%; in the test with EKVX NSCLC it was 49%; in the test with SN12C renal, 33.2%; in the test with TK-10 renal, 23.9%; in the test on ACHN renal it was 14.2%; in the test on CAKI-1 renal, 1.55% (active). The growth with A498 renal is 74%; in the test on MOLT-4 leukemia, 15.5%; with SR leukemia, 0.997% (active); in the test on RPMI-8226 leukemia, -6.19% (active); in the test with OVCAR-8 ovarian it was 16.6%; with OVCAR-4 ovarian, -7.7% (active). The growth in the test on SK-OV-3 ovarian was 39.3%; in the test with OVCAR-3 ovarian it was 31%; with HS 578T breast, 57.4%; with NCI/ADR-RES ovarian, 31.9%.
Regarding `O=C(c1ccccc1)N(C(=O)c1ccccc1)N1CCCC1`, the growth in the test on SK-MEL-2 melanoma is 95.6%; in the test with EKVX NSCLC, 103%; with SN12C renal, 100%; in the test on TK-10 renal, 101%; in the test with ACHN renal, 96.3%; in the test on CAKI-1 renal, 91.1%. Also, the growth in the test on A498 renal was 106%; in the test with MOLT-4 leukemia, 99.3%; in the test with RPMI-8226 leukemia, 103%; in the test on OVCAR-5 ovarian, 99.3%; with OVCAR-4 ovarian, 106%; with SK-OV-3 ovarian it was 109%. For the same compound, the growth with OVCAR-3 ovarian was 110%; in the test on HS 578T breast it was 105%; with NCI/ADR-RES ovarian it was 102%.
Turning to `CN(C)c1nc(N)c2nccnc2n1`, the growth is 97.9% in the test on SK-MEL-2 melanoma; 98.3% in the test on EKVX NSCLC; 99.6% in the test on SN12C renal; 104% in the test on TK-10 renal; 105% in the test on ACHN renal; 84.7% in the test on CAKI-1 renal. The growth was 93% in the test with A498 renal; 98.1% with MOLT-4 leukemia; 110% with RPMI-8226 leukemia; 110% with OVCAR-8 ovarian; 100% with OVCAR-5 ovarian; 104% in the test with OVCAR-4 ovarian. Also, the growth with SK-OV-3 ovarian is 110%; in the test on OVCAR-3 ovarian, 105%; in the test with HS 578T breast, 105%; with NCI/ADR-RES ovarian, 99.2%.
`CC(=O)COc1ccc(Cl)cc1Cl`: the growth with SK-MEL-2 melanoma was 113%; in the test with EKVX NSCLC, 93%; with SN12C renal, 95.3%; with TK-10 renal, 105%; in the test with ACHN renal, 116%; in the test with CAKI-1 renal it was 107%. For the same compound, the growth is 82.9% with A498 renal; 86.7% with RPMI-8226 leukemia; 107% with OVCAR-8 ovarian; 112% with OVCAR-5 ovarian; 116% in the test with OVCAR-4 ovarian; 122% in the test with SK-OV-3 ovarian. Besides, the growth in the test with OVCAR-3 ovarian is 120%; in the test on HS 578T breast, 117%.
Turning to `CN(C)CCOc1ccc(-c2nc3sccn3c2-c2ccnc(S(C)(=O)=O)n2)cc1`, the growth with SK-MEL-2 melanoma is 111%; in the test on EKVX NSCLC, 102%; in the test with SN12C renal, 101%; with UO-31 renal it was 97.1%; in the test with ACHN renal it was 106%; in the test on CAKI-1 renal, 98.8%. Further, the growth in the test on A498 renal was 96.3%; in the test on MOLT-4 leukemia it was 109%; with SR leukemia, 109%; in the test on RPMI-8226 leukemia, 89.6%; in the test with OVCAR-5 ovarian, 107%; with SK-OV-3 ovarian, 88.6%. Further, the growth was 115% with IGROV1 ovarian, 115% with OVCAR-3 ovarian, 101% in the test with HS 578T breast and 102% in the test on NCI/ADR-RES ovarian.
